Measurements: PubChem BioAssay
Calls of active or inactive are those of the source.

Assays:
Albumin (Bos taurus) = Albumin (Bos taurus) (UniProt P02769); assay: compounds binding labelled BSA control protein – biochemical, small-molecule microarray, Alexa647 label, 635/667 nm fluorescence, artefact control for SMM control protein annotation, profiling panel (AID 1118); conditions: BSA-A647 binding, fluorescence 635 nm, higher = more signal;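 also: score merges 667 nm emission intensity and signal-to-noise per printed compound spot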
[1] = probe aXIP binding to arrayed compounds – biochemical, NeuroSMM set, 635/667 nm fluorescence, primary screen (AID 1119); conditions: small-molecule microarray, higher = more signal, called active from +8 up or from −8 down;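 also: probe is the protein aXip251-270 applied at 1 µg/mL to compound-printed slides; binding of probe to printed compounds measured as 667 nm fluorescence plus signal to noise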
[2] = probe aNOTCH3 binding on compound microarray – biochemical, small-molecule microarray, 635/667 nm fluorescence, primary screen (AID 1120); conditions: higher = more signal;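 also: probe is a biotin-tagged antibody raised against NOTCH3 rather than NOTCH3 protein; score merges spot fluorescence near 667 nm with spot signal to noise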
[3] = probe aNOTCH2 binding on compound microarray – biochemical, small-molecule microarray, 635/667 nm fluorescence, primary screen (AID 1121); conditions: higher = more signal;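 also: score merges feature fluorescence read at 667 nm with its signal to noise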
[4] = biological target: Carbonic anhydrase 2 (Homo sapiens) (UniProt P00918); assay: compounds binding carbonic anhydrase 2 – biochemical, small-molecule microarray, Alexa647-labelled CAII, profiling panel (AID 1122); conditions: CAII-A647 binding fluorescence, higher = more signal
[5] = COS7 lysate on small-molecule microarray, probe aHis, 635 nm (AID 1123); conditions: COS7 cell lysate, fluorescence, higher = more signal;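 also: z-score combines 667nm fluorescence intensity with signal-to-noise per printed compound spot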
[6] = probe aLAP1 signal on lysate-treated microarray – cell lysate, small-molecule microarray, COS7 lysate, primary screen (AID 1124); conditions: probe aLAP1, fluorescence, higher = more signal;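 also: lysate comes from COS7 cells expressing LAP1 and is applied at 0.3 µg/mL; score merges spot fluorescence near 667 nm with signal-to-noise over triplicate slides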
Sam68 (KHDRBS1) = assay: compounds binding KHDRBS1 protein – biochemical, small-molecule microarray, 635 nm fluorescence, primary screen (AID 1125); conditions: higher = more signal;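 also: score merges 667 nm channel intensity with signal to noise over triplicate slides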
[7] = test system: Chordin-like protein 2 (CHRDL2); assay: compounds binding chordin-like 2 – biochemical, small-molecule microarray, 635 nm fluorescence, primary screen (AID 1126); conditions: fluorescence 635 nm, higher = more signal;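 also: printed compound slides probed with Chrdl2 protein at 4 µg/mL for 1 h at 4 C; score merges 667 nm emission intensity with signal to noise over three replicate slides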
[8] = biological target: Concanavalin-A (Canavalia ensiformis) (UniProt P02866); assay: compounds binding concanavalin A lectin – biochemical, small-molecule microarray, Alexa647 label, 635 nm, artefact control for SMM control protein annotation, primary screen (AID 1127); conditions: ConA-A647 binding fluorescence, higher = more signal;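 also: z combines 667 nm emission intensity with signal-to-noise across three replicate slides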
Concanavalin-A (Canavalia ensiformis), sequence (P02866 whole entry, looked up): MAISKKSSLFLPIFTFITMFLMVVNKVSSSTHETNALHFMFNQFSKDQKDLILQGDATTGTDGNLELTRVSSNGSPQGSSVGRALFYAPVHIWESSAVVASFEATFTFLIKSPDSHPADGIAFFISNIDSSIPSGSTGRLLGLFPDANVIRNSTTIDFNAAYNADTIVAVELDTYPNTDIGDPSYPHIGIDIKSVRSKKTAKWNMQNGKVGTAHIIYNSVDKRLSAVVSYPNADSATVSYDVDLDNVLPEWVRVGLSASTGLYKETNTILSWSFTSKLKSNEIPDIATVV

Albumin (Bos taurus), sequence (P02769 whole entry, looked up): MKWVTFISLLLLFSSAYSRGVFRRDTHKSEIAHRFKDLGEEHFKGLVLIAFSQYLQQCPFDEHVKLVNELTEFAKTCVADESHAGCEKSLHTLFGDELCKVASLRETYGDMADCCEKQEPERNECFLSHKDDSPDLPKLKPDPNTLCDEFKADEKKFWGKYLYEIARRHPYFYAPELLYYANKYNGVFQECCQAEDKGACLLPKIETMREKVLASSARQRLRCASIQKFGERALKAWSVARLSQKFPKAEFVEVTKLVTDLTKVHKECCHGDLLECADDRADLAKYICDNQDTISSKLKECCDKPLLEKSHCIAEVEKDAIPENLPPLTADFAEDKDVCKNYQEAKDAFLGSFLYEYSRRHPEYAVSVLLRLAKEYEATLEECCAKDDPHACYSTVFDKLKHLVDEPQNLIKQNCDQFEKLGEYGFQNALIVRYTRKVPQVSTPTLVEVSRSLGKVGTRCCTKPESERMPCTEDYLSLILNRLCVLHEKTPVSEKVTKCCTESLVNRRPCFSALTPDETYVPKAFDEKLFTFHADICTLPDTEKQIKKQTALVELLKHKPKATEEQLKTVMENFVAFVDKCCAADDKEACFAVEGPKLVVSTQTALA

SMILES	composite z-score (Albumin (Bos taurus))	composite Z-score [1]	composite z-score [2]	composite z-score [3]	composite z-score [4]	composite z-score [5]	composite z-score [6]	composite z-score (Sam68 (KHDRBS1))	composite z-score [7]	composite z-score [8]
CN(C)C(=O)[C@@]1(CCC(=O)OC(C)(C)C)N=C(c2ccc(OCCCO)cc2)O[C@H]1c1ccccc1	0.955	0.58 (inactive)	0.519	-0.0125	0.842	3.16	0.55	0.926	-0.719	0.683
CC(C)(C)N1CC=CC23O[C@@H]4/C=C\CCCOC(=O)C4[C@H]2C(=O)N(CCO)[C@@H]3C1=O (stereo not given in full)	0.268	0.103 (inactive)	-0.36	-0.204	0.872	0.575	0.29	-0.13	-0.0702	-0.0702
NC(=O)NCC#Cc1ccc2c(c1)[C@]1(C(=O)N2)[C@H](C(=O)NC[C@H](O)c2ccccc2)[C@H]2C(=O)O[C@H](c3ccccc3)[C@H](c3ccccc3)N2[C@@H]1c1ccc(O)cc1	0.496	0.58 (inactive)	0.51	0.159	0.501	2.15	0.743	0.998	0.395	1.13
Cc1ccc(S[C@]2(C(=O)NCc3ccccc3)CC(=O)N(Cc3ccccc3)[C@@H]2c2ccc(CO)cc2)cc1	-0.398	0.115 (inactive)	-0.25	-0.149	0.654	1.86	0.569	0.176	-0.525	0.423
O=C(CS)NCCCCCCNC(=O)[C@H]1C[C@H]2C(=O)NCC(=O)N2[C@H]1c1ccc(O)cc1	-0.523	0.131 (inactive)	-0.25	-0.14	0.696	0.677	0.621	-0.272	0.129	0.336
COc1ccc([Si](C)(C)[C@H]2[C@H](CCn3cc(CCO)nn3)O[C@@]3(C(=O)N(Cc4ccc(N5CCOC5=O)cc4)c4ccccc43)[C@@H]2C)cc1	0.535	0.533 (inactive)	-0.0126	-0.112	0.458	1.94	0.622	1.23	0.21	0.702
CCCCC(O)C1C=CC2C(=O)N(C3CCCCC3)C(=O)C2N1Nc1ccc(OC)cc1 (stereo not given)	0.739	0.258 (inactive)	0.11	-0.0894	0.511	1.53	0.56	1.19	-0.135	0.8
COC(=O)[C@@]1(Cc2ccc(OC)cc2)[C@H]2c3cc(C(=O)N4CCCC4)n(Cc4ccccn4)c3C[C@H]2CN1C(=O)c1ccccc1	0.939	-0.832 (inactive)	0.277	0.246	0.82	1.55	0.285	1.31	-0.761	0.906
COc1ccc(C(O)C2C=CC3C(=O)N(c4ccccc4)C(=O)C3N2Nc2ccc([N+](=O)[O-])cc2)cc1OCc1ccccc1 (stereo not given)	0.927	-0.114 (inactive)	1.33	0.708	0.591	1.53	1.22	1.16	0.471	1.14
O=C1O[C@H](c2ccccc2)[C@H](c2ccccc2)N2[C@H]1[C@@H](C(=O)Nc1nc3ccccc3s1)[C@]1(C(=O)Nc3ccccc31)[C@H]2c1ccc(O)cc1	0.164	0.0275 (inactive)	0.156	-0.0873	0.36	1.66	0.293	1.02	0.701	1.07
C=CCNC(=O)[C@@H]1[C@H]2C(=O)O[C@H](c3ccccc3)[C@H](c3ccccc3)N2[C@H](c2ccccc2OCCO)[C@@]12C(=O)Nc1ccc(C#CC3=CCCCC3)cc12	0.482	-0.224 (inactive)	0.0105	-0.0907	0.271	2.18	0.536	1.3	0.436	0.99
[N-]=[N+]=NCc1ccccc1C[C@]1(C(=O)O)N=C(c2ccc(OCCCO)cc2)O[C@H]1c1ccccc1	0.954	-0.37 (inactive)	-0.0414	-0.0633	0.685	1.79	0.249	0.52	-0.741	1.11
COCCOC(=O)N1C(=O)[C@@]2(c3cc(C#CCNC(N)=O)ccc31)[C@H](c1ccccc1OCCO)N1[C@H](c3ccccc3)[C@H](c3ccccc3)OC(=O)[C@H]1[C@@H]2C(N)=O	-0.117	-0.479 (inactive)	-0.0345	-0.148	0.475	-0.726	0.177	1.22	0.616	1.18
CCOC(=O)C1=CCC(c2ccc([N+](=O)[O-])cc2)N(S(=O)(=O)c2ccc(C)cc2)C1 (stereo not given)	0.261	0.448 (inactive)	0.0351	-0.0439	0.408	1.12	0.279	0.377	-0.0439	0.666
CCCCCN1CC=CC23O[C@@H]4C=CCOC(=O)[C@@H]4[C@H]2C(=O)N(CCCO)[C@@H]3C1=O (stereo not given in full)	1.02	1.01 (inactive)	-0.245	-0.155	0.851	2.39	0.937	1.28	-0.205	0.221
COc1ccc([Si](C)(C)[C@H]2[C@H](CC(=O)N(CCO)Cc3ccccc3)O[C@@]3(C(=O)N(Cc4cccc(N5CCC5=O)c4)c4ccccc43)[C@@H]2C)cc1	0.378	4.59 (inactive)	-0.0802	-0.154	0.454	1.12	0.782	1.01	1.1	1.11
COC(=O)[C@@]1(Cc2ccc(F)cc2)[C@H]2c3cc(C(=O)N4CCCC4)n(Cc4cccc5ccccc45)c3C[C@H]2CN1C(=O)c1ccccc1	1.08	-0.421 (inactive)	0.535	0.173	0.533	3.22	0.513	1.07	-0.411	0.405
COC(=O)C[C@H]1O[C@]2(C(=O)N(Cc3ccccc3)c3ccc(NC(C)=O)cc32)[C@@H](C)[C@@H]1[Si](C)(C)c1ccc(OC)cc1	0.298	-0.114 (inactive)	0.0485	-0.13	0.269	0.696	0.189	1.31	0.48	0.355
CS(=O)(=O)CCOC(=O)C1=CC(CCCO)=CC(c2cccs2)N(Cc2cc3c(cc2Br)OCO3)C=C1C(=O)OCCS(C)(=O)=O (stereo not given)	0.974	1.05 (inactive)	0.183	-0.0149	0.337	1.64	0.817	1.3	0.164	0.986
CC(C)NC(=O)[C@@]1(Cc2ccccc2I)c2ccccc2C(=O)N(Cc2ccccc2)[C@H]1c1ccc(CO)cc1	0.162	1.17 (inactive)	0.204	-0.0608	0.481	1.96	0.206	1.29	0.325	0.968
CN(C)C(=O)[C@]1(CCC(=O)OC(C)(C)C)N=C(c2ccc(OCCCO)cc2)O[C@@H]1c1ccccc1N=[N+]=[N-]	0.934	0.155 (inactive)	0.374	-0.0985	0.719	3.15	0.964	1.31	-0.516	0.858
Cc1ccc([C@H]2C(C(=O)O)=C[C@@H](C)N2S(=O)(=O)c2ccc(C)cc2)cc1	0.892	0.24 (inactive)	-0.0918	0.069	0.866	2.6	0.166	0.821	-1.55	-0.72
COc1ccc(NN2C(C(O)c3ccc(OC)c(OCc4ccccc4)c3)C=CC3C(=O)N(C4CCCCC4)C(=O)C32)cc1 (stereo not given)	0.976	0.745 (inactive)	0.252	-0.122	0.274	2.52	0.0516	1.24	0.275	1.11
CC(C)c1ccc(NN2C(C(O)c3ccc(N(C)C)cc3)C=CC3C(=O)N(c4ccccc4)C(=O)C32)cc1 (stereo not given)	0.961	-0.343 (inactive)	0.432	0.0147	0.393	2.76	-0.161	1.29	-0.0118	1.16
CCCCC(CC)C(O)C1C=CC2C(=O)N(c3ccccc3)C(=O)C2N1Nc1ccccc1 (stereo not given)	0.83	0.392 (inactive)	0.206	-0.122	0.665	2.28	0.297	0.883	-0.804	0.964
CCCCCN1CC=CC23O[C@@H]4/C=C\CCCOC(=O)C4[C@H]2C(=O)N(CCCCCCO)[C@@H]3C1=O (stereo not given in full)	-0.0739	-0.328 (inactive)	-0.262	-0.153	0.858	2.05	1.14	-0.542	-1.01	-0.74
C=C[C@@H](COC(C)=O)N(Cc1ccccc1[N+](=O)[O-])S(=O)(=O)c1ccc(Br)cc1	0.138	1.55 (inactive)	0.122	0.181	0.659	-0.0383	0.343	0.92	1.32	0.602
COCCOC(=O)N1C(=O)[C@@]2(c3cc(C#CCC(C(=O)OC)C(=O)OC)ccc31)[C@H](c1ccccc1OCCO)N1[C@H](c3ccccc3)[C@H](c3ccccc3)OC(=O)[C@H]1[C@@H]2C(=O)N1CCc2cc(OC)c(OC)cc2C1	0.534	0.405 (inactive)	0.134	-0.16	0.45	0.833	0.211	1.29	0.787	1.16
CCOC(=O)C[C@H]1[C@H](OC(=O)c2ccc(-c3ccccc3)cc2)[C@@H](NC(=O)Cc2ccc(OC)cc2)c2cc(OCCCO)ccc2N1C(=O)c1ccc2ccccc2n1	0.647	-1.15 (inactive)	0.0408	-0.0288	0.19	1.24	0.561	0.891	-0.62	0.762
